Assay results taken from paper PMC5540273 (PLoS ONE, 2017).

Test system: CAMKK1
Settings: concentration: 1 μM, replicates: in singlicate; n = 1
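Also: KINOMEscan kinase panel screen.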

Compound | %Inh
CN1C(=O)C(Nc2ccc(Cl)c(C(=O)O)c2)=C(c2ccc(Cl)cc2)C1=O [SB-404290] | 0%
Cc1cccc(-c2nc(-c3ccc(S(C)(=O)=O)cc3)sc2-c2ccnc(NCCc3ccccc3)c2)c1 | 13%
COc1cccc(-c2cc(-c3c[nH]nc3-c3ccccn3)ccn2)c1 [GW680338] | 0%
Cl.NC(=O)c1cccc(Nc2nccc(Nc3ccc(Oc4cccc(Cl)c4)c(Cl)c3)n2)c1 [GW659008] | 0%
Cn1ccc2ncnc(Oc3ccc(NC(=O)Nc4ccccc4)cc3)c21 | 0%
Cc1ccc(C(=O)Nc2ccc(Nc3ccnc4cc(-c5ccccn5)ccc34)cc2O)cc1.Cl [GW440146] | 0%
Cc1c(O)cccc1Nc1ccnc2ccc(C(F)(F)F)cc12.Cl [GW466413] | 12%
CC(C)(C)c1ccc(C(=O)Nc2cn3cc(-c4cccnc4)ccc3n2)cc1 | 21%
CC1=C(C(=O)Nc2cc3cn[nH]c3cc2F)C(c2ccc(C(F)(F)F)cc2)CC(=O)N1 (centres unmarked) [GSK429286] | 17%
Cl.c1ccc(-c2n[nH]cc2-c2ccnc(-c3ccc(CN4CCOCC4)cc3)c2)nc1 [GW776245] | 26%
Cc1cccc(-c2cc(Nc3ccncc3)c3ccccc3n2)n1 [GSK223675] | 12%
Cc1cccc(-c2nc(Nc3ccncc3)c3ccccc3n2)n1 [GW855857] | 24%
COc1ccc2nc(-c3cccc(C)n3)nc(Nc3ccncc3)c2c1 [GSK204919] | 0%
COc1ccc(C2=C(Nc3cccc(C(=O)O)c3)C(=O)NC2=O)cc1 [SB-390765] | 0%
COc1ccc(Nc2nccc(-c3cccc(NC(=O)c4cc5cc(F)ccc5[nH]4)c3)n2)cc1 [GSK1229782] | 20%
CCCc1ccc(S(=O)(=O)NC2CCN(c3ccnc(Nc4ccc(F)cc4)n3)C2)cc1 (centres unmarked) [GSK1379715] | 12%
CSc1nn2c(=O)cc(N3CCOCC3)nc2n1Cc1cccc(C(F)(F)F)c1C [GSK2363608] | 0%
CC(=O)Nc1nc2cnc(Nc3cc(NC(=O)c4cccc(CCC#N)c4)ccc3C)nc2s1 | 0%

Compound | %Inh
Cc1ccc(NC(=O)Nc2cc(C(C)(C)C)nn2-c2ccccc2)cc1 [GSK1014915] | 12%
Cc1cccc(-c2nc(Nc3ccc4[nH]ncc4c3)c3ccccc3n2)n1 [GW857175] | 0%
Cc1cccc(-c2nc(C)cc(Nc3ccncc3)n2)n1 [GSK257997] | 0%
CS(=O)(=O)c1ccc(-c2nc3n(c2-c2ccncc2)CCC3)cc1 [SKF-105942] | 0%
O=C(Nc1ccc2c(c1)OCO2)NC1CCN(c2ccnc(Nc3ccc(F)cc3)n2)C1 (centres unmarked) [GSK1379724] | 9%
O=c1cc(N2CCOCC2)nc2n(Cc3cccc(Cl)c3Cl)ccn12 [GSK2286295] | 14%
COC(=O)c1c(-c2ccccc2)c2cc(OC)ccc2c(=O)n1Cc1ccccc1 | 16%
O=C(Nc1ccccc1)Nc1cccc(Oc2ccc3nccn3n2)c1 | 0%
Fc1cc(Cl)ccc1Nc1ccnc2cc(I)ccc12 [GW551191] | 0%
Cc1ccc(NC(=O)Nc2cccc(Cl)c2)cc1-c1ccc(C(=O)Nc2ccncc2)cc1 [GSK1398468] | 0%
O=C(O)COc1ncnc2cc(-c3ccc4[nH]ncc4c3)sc12 | 34%
Cn1ccc2ncnc(Oc3cccc(C(=O)Nc4ccccc4)c3)c21 | 20%
Cc1ccccc1-n1cnc2c(N)ncnc21 [SKF-97510] | 1%
COc1cc2ncnc(Nc3ccc4nc(-c5ccccc5)[nH]c4c3)c2cc1OC.Cl [GW282450] | 11%
Cl.O=C(Nc1cccc(-c2nn3ncccc3c2-c2ccnc(Nc3cccnc3)n2)c1)c1c(F)cccc1F [GSK312879] | 4%
NC(=O)c1nnc2ccccc2c1N | 10%
CN(C)CCN(C)C(=O)c1cc(-c2ccncc2)c(-c2ccc(Cl)c(O)c2)o1.Cl.Cl [SB-710397] | 0%
